# Laboratory results published in PubChem BioAssay AID1508600 (Functional Genomics Laboratory (NCATS/FGL), 2020).
# The whole screen tested about 53,000 sequences, of which about 3,700 (7%) were called active. The sample as a whole holds a higher share of actives than the screen did. Unmarked numbers belong to inactive results.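 Rule for the calls: active = gene knockdowns whose robust z-score for IL-1 alpha signal is at least 2 or at most -2, so actives lie on both sides; inactive = the rest.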
# Assay: Components of the Cytosolic LPS Sensing Pathway: Gene Identification via Genome-wide siRNA Screen;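 note: robust z of the log signal after scaling to non-targeting control siRNA wells of the plate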
# Settings: RAW264.7 macrophages, IL-1a HTRF, actives lie on both sides, screened at 100 nM (by protocol), cells primed 5 h with Pam3CSK4 first
# Outline: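 Three distinct siRNAs per gene were tested singly at 100 nM in RAW264.7 macrophages. Following Pam3CSK4 priming and 24 hour LipidA transfection, IL-1a secretion was read by HTRF.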
row,Sequence,z-score
1,GGACAAUGUGGACUUUGAUTT against Edem2,-2.33 (active)
2,GGACAACGUGCUCAUUAGUTT against Zfp709,0.0713
3,GGGAAAUGAGUUUCUACCGTT against Ebna1bp2,-0.891
4,GGACAGCAGUUUUUACUAGTT against Mllt10,0.907
5,GGAAAAUGCUCACAUAGUGTT against Pak1ip1,0.442
6,CCGACACGUUCUCAAUGUCTT against Gss,-0.496
7,GGCAUGGAGAGAAGAAAAGTT against Rassf7,-0.433
8,CGGCUUGGACAGAUUUAUCTT against Rer1,0.0516
9,CCUCACCAGGUAAAUUUUUTT against Ro60,-1.25
10,GGCAGAAACAGUCCUUGUUTT against Gfra4,-1.54
11,GGGACAAAACCUUGAUGGUTT against Vmn1r200,-0.254
12,GGCUCAAAAGUCUUGGGACTT against Hells,0.31
13,GCAUAGGAGAGACCAACAUTT against Zcchc10,-2.42 (active)
14,GGGUGUAGUCCUGAAAGUATT against Arpc5l,2.45 (active)
15,GGAUGAGAAUAUUGAAAGATT against 4932415M13Rik,-0.225
16,GGUUAUUACGUAGUUGGUATT against Cd46,0.683
17,UAUCGUCCACAACUACUCATT against Epn1,1.14
18,GGAAGAAAAAUAUGCUUUCTT against Pls3,2.7 (active)
19,GGCAAUGUCAGAGCUAAUCTT against Mettl25,0.596
20,GGAUAGCUCUAUUAUCUCUTT against Serpinb3a,1.24
21,GGUCUUCUGUCCAUUAGUGTT against Pigc,0.14
22,GCGCAAAGAUGGCUAUUGCTT against Adamts3,1.42
23,GGAAUCUCACCAAUCCAAATT against Rab14,-0.364

row,Sequence,z-score
1,CCAGCUUUUACCUAAUACCTT against Ggt1,0.0683
2,GCCUGAAAGGCCUCACAAATT against Eloa,-0.72
3,CGUUGUGAGGUUAUACGACTT against Tbc1d20,-0.862
4,GCCUUACUGACUCGUGUCCTT against Ccp110,-2.33 (active)
5,GGCUGUUUCUGUCAUGGUUTT against Nup133,0.383
6,GUGUGCUUGAUGGAGACCATT against Riiad1,2.25 (active)
7,GGUUACUGCUCUCAUGUACTT against Olfr247,-1.28
8,GGAAACAACAACAAAUACATT against C1ql3,1.52
9,GGCAUGAUGCUGAUCAUUCTT against Olfr1100,-0.0763
10,CGAAAACAGUACGAUGCUUTT against Dnajb11,1.03
11,CCUUUGAUCAAUUCUGAGUTT against Glb1,-0.554
12,GGACAUCAAAGAAAAGUCATT against Gpr171,0.955
13,GGACUUCUUAAUGUUUUACTT against Phf11a,0.398
14,CCUUAUUUGUCCAUAAAAGTT against Pkdrej,2.43 (active)
15,GGCCAGGUAACUCUUACAATT against Trpv1,1.12
16,CCUACCAAAACGACUAUAUTT against Pnma3,-1.29
17,GCUGUCAGAAAUCUUCGACTT against E2f4,2.65 (active)
18,GGGUGGACUGAAUGCUGAUTT against Qtrt1,0.665
19,GCAAGACCCUUCGAGUGAATT against Nkd2,-1.2
20,GCCUAAACUACCCUUAUAGTT against Ocln,3.4 (active)
21,CCCAUAUGAGCUGAAAGCUTT against Il1b,-0.878
22,GCGGAAAUCUAAUUGCUUGTT against Kat5,-0.0418
23,GGUCUUUGACAGAAUAAAATT against Yipf1,1.94

row,Sequence,z-score
1,GCUAGGGAUUUACCUCUUCTT against Gpr65,0.743
2,GGAAAGGUUUAAUCAUGAATT against Spred1,0.602
3,GGAUGUUGGCAGCCGAACATT against St3gal2,-0.684
4,GGACCAGCCAUACCUGUGATT against Ndufa7,-1.93
5,CGUGUUUAGGAAAAAUUGUTT against 2510039O18Rik,-0.398
6,GGAUCCUGCAUCUUAUAGUTT against Tcstv3,0.468
7,GGUGUACGAUCUGACCAAGTT against Cyb5a,0.0756
8,GCUUAUAAUGCCAUUACUUTT against Rad21,-0.548
9,GGACACAGACACCAAACAATT against Kat2a,-1.71
10,GGCCCAGAAGGUUAUCAUCTT against Ptf1a,0.606
11,GCAACUCAACCUCAACCAUTT against Lrrc8e,-0.597
12,GGGCUAAAGCCUUCAACACTT against Olfr923,0.315
13,GCGAUUGGCAGAUUGCUACTT against Tmem47,1.01
14,GGAUCUUGAUCCACAUCUCTT against Padi6,-2.47 (active)
15,GGGCCUGCUCUCUUUUCUGTT against Mfsd14b,1.18
16,GGACAACGAGUGUCUGGGUTT against Cx3cr1,4.8 (active)
17,GCACCUAGCAUAGCAAUGGTT against Slc24a1,0.695
18,GCCUGGUUACAGCAUUAACTT against Rimkla,-1.75
19,GGCCUUCACUGGUUAAAAUTT against Ankrd6,0.0966
20,GGACAUACAAAUCUUCAUUTT against Mta2,0.886
21,GGCUGUUACAUUCUAUAUUTT against Kif5c,-0.13
22,GGAUCACAUGAAAGGAUUATT against Dclre1c,-0.242
23,GGGAAUAAUCUACAAGCCATT against Ccdc121,1.92
